Bioassay records from PubChem BioAssay.
Rows were chosen to be rich in hits. Some 3.4% of all compounds tested hit in one or more screens of this group.
GalR3 antagonist: blocks the human galanin receptor 3; inhibition, % at 3 µM; 360,000 compounds, 0.44% hits; HEK293 GalR3-CNG cAMP membrane potential fluorescence; galR3 body fused to GalR1 C-terminus; O60755; AID 651719;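 active = inhibition above the screen-wide average plus 3 SD, cut at about 13% in these data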;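 also: forskolin and galanin both at EC90 stimulate the cells; cAMP rise reported by CNG channel membrane potential dye signal; 0% = forskolin plus galanin with DMSO and 100% = forskolin alone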
SMARCA2 activ: SMARCA2 function activation, primary screen; MG213 cells, MMTV-luciferase reporter, dexamethasone, overnight; 370,000 compounds, 1% hits; activation, % at 9.1 µM; in the data active = activation above about 7.8%;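 also: 0% = vehicle wells and 100% = reference activator wells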
Gli-Sufu block: antagonists of Gli-Sufu signaling; Sufu-KO-LIGHT fibroblasts, Gli luciferase reporter luminescence; inhibition, % at 5 µM; 340,000 compounds, 0.74% hits; AID 588413;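 active = inhibition above about 55%, limit read from the data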;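 also: 0% = DMSO-treated cells and 100% = wells with medium but no cells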
NR2F2 inh: blocks human COUP-TFII nuclear receptor. P24468. HEK293T NGFI-A luciferase reporter, luminescence. inhibition, % at 8.6 µM. 370,000 compounds, 0.7% hits;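 active = inhibition above a per-plate cutoff, mean inhibition of test wells between control levels plus 3 SD, cut at about 38% in these data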;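 also: cells cotransfected with COUP-TFII expression vector driving the NGFI-A reporter; 0% = median of COUP-TF2 test wells and 100% = reporter-only cells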
Target sequence (P24468 whole entry, looked up): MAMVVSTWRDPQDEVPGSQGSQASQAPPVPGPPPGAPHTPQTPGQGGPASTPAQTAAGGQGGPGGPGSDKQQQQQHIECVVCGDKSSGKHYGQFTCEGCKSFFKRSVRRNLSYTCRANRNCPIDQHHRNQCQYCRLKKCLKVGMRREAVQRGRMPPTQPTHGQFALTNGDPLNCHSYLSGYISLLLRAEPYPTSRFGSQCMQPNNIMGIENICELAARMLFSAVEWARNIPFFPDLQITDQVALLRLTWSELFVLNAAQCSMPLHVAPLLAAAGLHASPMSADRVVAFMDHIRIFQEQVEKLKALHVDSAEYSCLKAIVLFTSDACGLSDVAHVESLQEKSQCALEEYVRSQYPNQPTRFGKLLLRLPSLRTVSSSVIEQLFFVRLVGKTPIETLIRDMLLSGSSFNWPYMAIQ
H9c2 protect: modulators protecting cardiomyocytes from myocardial damage; H9c2 cardiomyocytes, H2O2 injury protection, ATPLite, 2 h; protection from H2O2 cell death, % at 20 µM; 360,000 compounds, 0.63% hits;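 active = compounds giving at least 50% protection of heart cells from peroxide-induced death in the single-dose screen, raw or plate-pattern-corrected value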;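 also: 0% = DMSO wells with peroxide and 100% = DMSO wells without peroxide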
FXN GAA850 act: activators of GAA850 frataxin (FXN) promoter; HEK293 lucGAA850 FXN promoter luciferase reporter, 24 h; percent of 10 µM SAHA response; activation, % at 6 µM; 360,000 compounds, 0.56% hits;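 active = activation above the average of all compounds screened plus 3 SD, cutoff fixed separately per campaign, cut at about 7.5% in these data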;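 also: 0% = DMSO wells and 100% = 10 µM SAHA wells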
GAA30 FXN cntr: GAA30 FXN promoter activation counter-screen | shares compounds with FXN GAA850 act | AID 588350 | HEK293 lucGAA30 FXN promoter luciferase, 24 h; DMSO = 0%, 5 µM ipriflavone = 100% | activation, % at 6 µM | 1,900 compounds, 66% hits;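 active = mean activation above the mean of solvent-only control wells plus 3 SD, cut at about 22% in these data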;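 also: counterscreen of GAA850 promoter hits where activity marks nonselective or luminescence artifacts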
FXN GAA850 conf: confirmation of GAA850 frataxin (FXN) promoter activators | shares compounds with FXN GAA850 act | activation, % at 6 µM | HEK293 lucGAA850 FXN promoter luciferase reporter, 24 h; 100% = activation by SAHA | 1,900 compounds, 86% hits;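 active = mean activation above a set limit taken from the primary screen, cut at about 8% in these data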;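 also: 0% = DMSO wells and 100% = 10 µM SAHA wells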
* hit, by the source's call; · = no result shown.

SMILES	GalR3 antagonist	SMARCA2 activ	Gli-Sufu block	NR2F2 inh	H9c2 protect	FXN GAA850 act	GAA30 FXN cntr	FXN GAA850 conf
Cc1ccc(S(=O)(=O)N2CCCC(C(=O)N3CCCc4ccccc43)C2)cc1 (stereo not drawn)	-2	5	4	-5	-7	-1	·	·
Nc1nc(Nc2ccccc2)nc(N2CCCC2)c1[N+](=O)[O-]	-7	5	-10	-23	-7	11*	75*	39*
Cc1ccc2c(c1)[C@H]1[C@H](CO2)[C@H](c2ccccc2)[C@]2(C)C(=O)N(Cc3ccccc3)CC(=O)N12	-5	0	-2	-18	5	9.0*	16	11*
CC[C@@]12C(=O)N(c3cccc(Br)c3)C(=O)N1[C@H](c1ccc(Cl)cc1)[C@@H]1C(=O)N(C3CCCCC3)C(=O)[C@@H]12	-2	2	-29	12	-6	11*	6	15*
O=C(CCn1c(=O)c2sccc2n(CC(=O)NCc2ccco2)c1=O)NCc1ccccc1	-6	-3	-2	0	3	-2	·	·
Cc1cccc(-c2nc(CN3CCCC(C(=O)NC4CCCC4)C3)c(C)o2)c1 (stereo not drawn)	-3	-2	-4	12	-5	8.0*	10	6
Cn1c2ccccc2c(=O)c2ccc(NCc3ccc4c(c3)OCO4)cc21	-3	1	-29	-22	71*	11*	71*	27*
COc1cc2c(c(OCC(=O)NC(C)C)c1)C(=O)O[C@@H](C)CCCC(=O)CCCCC2	-6	1	1	24	28	12*	23*	9.8*
Clc1ccc(-c2noc(CSc3nnc(Cc4cccs4)n3-c3ccccc3)n2)cc1	-2	-3	3	21	-17	15*	6	4
O=C(NC1CCCCC1)c1ccc2[nH]c(=O)c(=O)[nH]c2c1	-8	4	1	-1	3	1	·	·
Cc1ccc(C(=O)N2CCN(c3ccc(NC(=O)c4ccc5c(c4)OCCO5)cc3)CC2)cc1	-5	-3	35	13	0	-7	·	·
COCCCN1C(=O)C(CC(=O)NCc2cccs2)CC(C(=O)N2CCCCCC2)=C1C (stereo not drawn)	-7	-2	·	8	·	·	·	·
CC[C@@]12C(=O)N(c3cccc(C)c3)C(=O)N1[C@H](c1ccc(Br)cc1)[C@@H]1C(=O)N(C(C)(C)C)C(=O)[C@@H]12	-8	-1	4	1	6	16*	23*	11*
COC(=O)C1CN(Cc2ccccc2)CCS(=O)(=O)N1Cc1ccc(C)cc1 (stereo not drawn)	·	-1	·	5	·	·	·	·
CC1CN(c2ccc(Oc3ccccc3)cc2)c2nc3c(c(=O)n(CC(N)=O)c(=O)n3C)n2C1 (stereo not drawn)	2	-2	10	16	10	18*	2	2
CCN(C[C@H]1N[C@@](CC)(C(=O)OC)[C@H]2C(=O)N(Cc3ccccc3)C(=O)[C@@H]12)C(=O)Nc1ccc(OC)cc1	1	-2	-8	-20	-9	18*	47*	16*
Cn1ncc(N=Cc2ccccc2)c1C(=O)Nc1cccc(Cl)c1	-7	-6	-8	6	6	1	·	·
O=C1[C@H]2[C@@H](C(=O)N1c1cccc3ccccc13)C1(C(=O)c3ccccc3C1=O)N1CCC[C@@H]21	-1	1	3	-17	3	9.4*	37*	16*
COc1ccc(NS(=O)(=O)c2cc(NC(=O)CNC(=O)c3cccc(OC)c3)ccc2C)cc1	-3	1	9	-1	0	7.9*	32*	18*
COCCCNc1nc(SCc2ccccc2)nc2sc3c(c12)CCC3	-3	0	3	-3	-11	14*	31*	21*
CCCC/C=C1/[C@@H](C(C)C)N(Cc2ccc3c(c2)OCO3)C2=N[C@H](c3ccccc3)CC(=O)N21	·	·	·	4	·	·	·	·
COC(=O)c1c(NC(=O)Cc2cccs2)sc(C(=O)N2CCCCC2)c1C	-8	0	6	8	-2	9.2*	8	9.3*
CC1CN(Cc2ccccc2)c2nc3c(c(=O)n(CC(N)=O)c(=O)n3C)n2C1 (stereo not drawn)	1	-2	-4	2	2	2	·	·
O=C(CN1CC(=O)Oc2ccccc21)OCC(=O)c1ccc(F)cc1	-5	-2	-5	2	-4	4	·	·
Cc1ccc(Nc2nc(CSc3nnc(-c4ccccc4)n3C)cs2)cc1	0	2	-41	-38	-17	7.6*	120*	41*
SMILES	GalR3 antagonist	SMARCA2 activ	Gli-Sufu block	NR2F2 inh	H9c2 protect	FXN GAA850 act	GAA30 FXN cntr	FXN GAA850 conf
COc1ccc(NC(=O)c2cccc([N+](=O)[O-])c2)cc1	-5	4	-31	-15	-8	3	·	·
CC(Cc1ccccc1)NC(=O)/C=C/c1ccc([N+](=O)[O-])cc1 (stereo not drawn)	-2	-3	2	-2	13	2	·	·
COc1cc(NC(=O)c2cc3ccccc3o2)c(OC)cc1Br	4	1	0	9	-29	17*	24*	16*
CCN(CC)c1ccc(C=Nn2c(-c3ccc(F)cc3)n[nH]c2=S)c(O)c1	·	3	·	-2	·	·	·	·
Cc1ccc(N2C(=O)N3[C@H](c4ccc(F)cc4)[C@@H]4C(=O)N(C5CCCCC5)C(=O)[C@@H]4[C@]3(C)C2=O)cc1	·	·	-9	·	-10	13*	20	5
Cc1ccc(S(=O)(=O)N2CC(C)C(=O)CC2C)cc1 (stereo not drawn)	-6	-2	-11	-1	-1	2	·	·
O=C1/C(=C/c2cccnc2)CC/C1=C\c1cccnc1	-4	-5	8	-3	-3	2	·	·
COc1ccc(S(=O)(=O)N2CCOC2CNC(=O)C(=O)NCCc2ccc(OC)c(OC)c2)cc1 (stereo not drawn)	-9	-5	23	12	-1	1	·	·
CC(C)(Oc1ccc(F)cc1)C(=O)OCC(=O)c1ccc(S(C)(=O)=O)cc1	-4	-1	-3	-1	6	0	·	·
NC(=S)Nc1nccc(-c2cccs2)n1	2	1	1	-35	5	8.3*	94*	37*
